Data on four molecules can be found in PubChem BioAssay (EPA / NIEHS).

Test [1] in a line: ATG_GRE_CIS: Attagene CIS-FACTORIAL HepG2 Assay for human Glucocorticoid Response Elements (GRE) (AID 2282947). Conditions: HepG2 GRE cis-reporter, Attagene multiplex mRNA; actives raise or lower the signal. In outline:
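Transiently transfected HepG2 cells carrying GRE cis-reporter units (endogenous TF activity) dosed 24 h; reporter mRNA quantified by RT-PCR, 6-FAM labelling, HpaI digestion and capillary electrophoresis. Bidirectional fit versus DMSO baseline.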

The nature of test [2]: ATG_ISRE_CIS: Attagene CIS-FACTORIAL HepG2 Assay for human Interferon Regulatory Factor 1 (IRF1) binding to an Interferon-Stimulated Response Element (ISRE) (AID 2282948). The settings on record: HepG2 ISRE cis-reporter (Attagene), mRNA transcription readout; actives raise or lower the signal. The gist of the method:
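HepG2 cells transiently transfected with multiplexed cis-promoter reporter units; after 24 h compound exposure, reporter mRNA quantified by RT-PCR, FAM labelling, HpaI digestion and capillary electrophoresis. Bidirectional fit versus DMSO baseline.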

The nature of test [3]: ATG_M_32_CIS: Attagene CIS-FACTORIAL HepG2 Assay for M32 Transcription Factor (Internal Marker) (AID 2282949).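 Also: background control marker of the multiplexed CIS panel rather than a real target.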 The settings on record: HepG2 Attagene cis-factorial M32 reporter, mRNA; actives raise or lower the signal. In outline: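 Fluorescent capillary electrophoresis peaks of HpaI-digested, FAM-labelled RT-PCR reporter products give the signal. Source: transiently transfected human liver HepG2 cells, 24 h after chemical dosing; bidirectional fitting against DMSO.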

Test [4] is described as follows: ATG_M_06_CIS: Attagene CIS-FACTORIAL HepG2 Assay for M06 Transcription Factor (Internal Marker) (AID 2282950). Conditions: HepG2 Attagene CIS-FACTORIAL M06 internal marker reporter; actives raise or lower the signal. The gist of the method: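 Cells (HepG2, transiently carrying cis-driven reporter units) receive chemical for 24 h before RNA isolation. Reporter cDNA is PCR-amplified, FAM-labelled by primer extension, HpaI-digested and sized on a capillary analyser.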

Test [5] has as its target Hypoxia-inducible factor 1-alpha (Homo sapiens) (UniProt Q16665). As to the kind of experiment: ATG_HIF1a_CIS: Attagene CIS-FACTORIAL HepG2 Assay for human Hypoxia Inducible Factor 1 (HIF1A) (AID 2282951). The settings on record: HepG2 Attagene cis-factorial HIF1a reporter transcription; actives raise or lower the signal. The gist of the method:
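Transient MRTU transfection of human HepG2 liver cells, 24 h compound treatment, then total RNA isolation, oligo(dT) reverse transcription, PCR amplification, fluorescent labelling and capillary electrophoresis of reporter fragments. Gain or loss relative to DMSO.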

Test [6] addresses Hepatocyte nuclear factor 6 (Homo sapiens) (UniProt Q9UBC0). As to the kind of experiment: ATG_HNF6_CIS: Attagene CIS-FACTORIAL HepG2 Assay for human Hepatocyte Nuclear Factor 6 (HNF6) (AID 2282952). The settings on record: HepG2 Attagene cis-factorial HNF6 reporter transcription; actives raise or lower the signal. In outline: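 Transiently transfected HepG2 cells expressing cis-regulated reporter transcription units were exposed to chemical for 24 h in a 24-well format. Reporter transcript abundance was determined by fluorescence capillary electrophoresis.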

Test [7] in a line: ATG_MRE_CIS: Attagene CIS-FACTORIAL HepG2 Assay for human Metal Responsive Element (MRE) (AID 2282954). Conditions: HepG2 MRE cis-reporter transcription, Attagene multiplex; actives raise or lower the signal. In outline:
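HepG2 cells transiently transfected with cis-element-driven reporter units; mRNA measured 24 h after dosing. Reporter transcripts quantified by RT-PCR, FAM labelling, HpaI digestion and capillary electrophoresis; bidirectional fit versus DMSO.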

Test [8] in a line: ATG_PBREM_CIS: Attagene CIS-FACTORIAL HepG2 Assay for human Phenobarbital-responsive Enhancer Module (PBREM) (AID 2282955). The settings on record: HepG2 PBREM cis-reporter, Attagene multiplexed transcription; actives raise or lower the signal. The gist of the method:
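Endogenous transcription factors in human liver HepG2 cells drive a PBREM cis-element reporter, whose transcript level after 24 h treatment is quantified by RT-PCR with capillary electrophoresis; activity fitted in both directions against DMSO.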

Test [9] addresses Paired box protein Pax-6 (Homo sapiens) (UniProt P26367). Kind of test: ATG_Pax6_CIS: Attagene CIS-FACTORIAL HepG2 Assay for human Paired Box 6 (PAX6) (AID 2282956). The settings on record: HepG2 CIS-FACTORIAL PAX6 reporter transcription, RNA readout; actives raise or lower the signal. The gist of the method:
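HepG2 cells transiently transfected with multiplexed cis-promoter reporter units (endogenous TF activity) were dosed for 24 h. Reporter mRNA was quantified by RT-PCR, 6-FAM labeling, HpaI digestion and capillary electrophoresis; bidirectional fitting versus DMSO baseline.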

Test [10] in a line: ATG_PXRE_CIS: Attagene CIS-FACTORIAL HepG2 Assay for human Pregnane X Receptor Element (PXRE) (AID 2282957). The settings on record: HepG2 Attagene CIS-FACTORIAL PXRE reporter, mRNA; actives raise or lower the signal. In outline:
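Cis-element reporter mRNA in human hepatoma HepG2 cells is measured 24 h post-dosing by RT-PCR, primer-extension labeling and capillary electrophoresis; gain or loss of signal is fitted relative to DMSO.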

Test [11] in a line: ATG_PPRE_CIS: Attagene CIS-FACTORIAL HepG2 Assay for human Peroxisome Proliferator-activated Response Element (PPRE) (AID 2282958). The settings on record: HepG2 PPRE cis-element reporter, Attagene transcription factor profiling; actives raise or lower the signal. In outline:
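HepG2, transient MRTU transfection (cis promoter elements, endogenous TFs). 24 h dosing. RNA → oligo(dT) RT → PCR → 6-FAM primer extension → HpaI digest → CE. Bidirectional fit vs DMSO.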

The nature of test [12]: ATG_RORE_CIS: Attagene CIS-FACTORIAL HepG2 Assay for human RAR-related Orphan Receptor Element (RORE) (AID 2282959). Conditions: HepG2 Attagene cis-factorial RORE reporter, mRNA; actives raise or lower the signal. The gist of the method: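 Transient MRTU transfection of human HepG2 liver cells (FuGene 6); 24 h compound exposure; TriZol RNA, oligo(dT) RT, PCR, FAM labeling, HpaI cut, CE fragment analysis. DMSO = negative control/baseline.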

Test [13] addresses Transcription factor Sp1 (Homo sapiens) (UniProt P08047). Kind of test: ATG_Sp1_CIS: Attagene CIS-FACTORIAL HepG2 Assay for human Specificity Protein 1 (Sp1) (AID 2282961). Conditions: HepG2 Sp1 cis-reporter transcription, actives raise or lower the signal. In outline:
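Transient MRTU-transfected HepG2, 24 h compound exposure. Total RNA → oligo(dT) RT → PCR of reporter → 6-FAM primer extension → HpaI digest → CE. Endpoint fitted both directions vs DMSO.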

A short description of test [14]: ATG_SREBP_CIS: Attagene CIS-FACTORIAL HepG2 Assay for human Sterol Regulatory Element Binding (SREBP) (AID 2282962). The settings on record: HepG2 Attagene cis-factorial SREBP reporter, mRNA; actives raise or lower the signal. In outline: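 HepG2 cells transiently transfected with multiplexed cis-element reporter units report endogenous transcription factor activity. After 24 h of chemical exposure, reporter mRNA was quantified by RT-PCR, 6-FAM labelling, HpaI digestion and capillary electrophoresis; bidirectional fits used DMSO as baseline.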

Test [15] can be described thus: ATG_TA_CIS: Attagene CIS-FACTORIAL HepG2 Assay for human TA Basal Promoter (AID 2282964). The settings on record: HepG2 Attagene CIS-factorial TA basal promoter reporter; actives raise or lower the signal. The gist of the method: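 Background internal-marker endpoint from a 52-component HepG2 cis-reporter panel. Cells treated 24 h; reporter transcripts quantified via RT-PCR and CE fluorescence against DMSO baseline.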

Test [16] can be described thus: ATG_TCF_b_cat_CIS: Attagene CIS-FACTORIAL HepG2 Assay for human T-Cell-Factor with beta-catenin (TCF/b-cat) (AID 2282965). The settings on record: HepG2 TCF/beta-catenin cis-reporter transcription, actives raise or lower the signal. In outline: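 HepG2, transient MRTU transfection, cis-element-driven reporters (endogenous TFs). 24 h compound exposure. Readout: reporter mRNA by RT-PCR + 6-FAM primer extension, HpaI digest, capillary electrophoresis. Gain/loss fit vs DMSO baseline.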

Test [17] addresses Heat shock factor protein 1 (Homo sapiens) (UniProt Q00613). Kind of test: ATG_HSE_CIS: Attagene CIS-FACTORIAL HepG2 Assay for human Heat Shock Transcription Factor 1 (HSE) (AID 2282953). The settings on record: HepG2 HSE cis-reporter, Attagene RNA transcription; actives raise or lower the signal. The gist of the method:
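Liver-derived HepG2 cells carry transiently introduced multiple reporter units governed by cis promoters. Reporter RNA measured 24 h post-dose through reverse transcription, PCR amplification, fluorescent labelling and capillary electrophoresis, normalised to DMSO.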

A short description of test [18]: ATG_Sox_CIS: Attagene CIS-FACTORIAL HepG2 Assay for human SRY-box transcription factor (SOX) (AID 2282960). The settings on record: HepG2 Attagene cis-factorial SOX reporter, mRNA; actives raise or lower the signal. In outline: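 Endogenous factor activity in human liver HepG2 cells carrying transfected cis-regulated reporter units. RNA taken 24 h post-dose, reverse-transcribed, PCR-amplified and sized by capillary electrophoresis. Gain or loss of signal fitted relative to DMSO.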

For test [19], the target named is Signal transducer and activator of transcription 3 (Homo sapiens) (UniProt P40763). As to the kind of experiment: ATG_STAT3_CIS: Attagene CIS-FACTORIAL HepG2 Assay for human Signal Transducer and Activator of Transcription 3 (STAT3) (AID 2282963). The settings on record: HepG2, Attagene cis-factorial STAT3 reporter transcription; actives raise or lower the signal. The gist of the method:
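HepG2 cells transiently transfected with multiple cis-element-driven reporter units report endogenous transcription factor activity. After 24 h compound exposure, reporter mRNA is measured by RT-PCR, 6-FAM labelling, HpaI digestion and capillary electrophoresis. Fitted bidirectionally versus DMSO.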

Activity calls are given as the source filed them. The calls were made as follows: active = hit-call score of the fitted dose curve at least 0.9, where 1 is the maximum; inactive = score below 0.9.

Sequence of Paired box protein Pax-6 (Homo sapiens) (P26367 whole entry, looked up): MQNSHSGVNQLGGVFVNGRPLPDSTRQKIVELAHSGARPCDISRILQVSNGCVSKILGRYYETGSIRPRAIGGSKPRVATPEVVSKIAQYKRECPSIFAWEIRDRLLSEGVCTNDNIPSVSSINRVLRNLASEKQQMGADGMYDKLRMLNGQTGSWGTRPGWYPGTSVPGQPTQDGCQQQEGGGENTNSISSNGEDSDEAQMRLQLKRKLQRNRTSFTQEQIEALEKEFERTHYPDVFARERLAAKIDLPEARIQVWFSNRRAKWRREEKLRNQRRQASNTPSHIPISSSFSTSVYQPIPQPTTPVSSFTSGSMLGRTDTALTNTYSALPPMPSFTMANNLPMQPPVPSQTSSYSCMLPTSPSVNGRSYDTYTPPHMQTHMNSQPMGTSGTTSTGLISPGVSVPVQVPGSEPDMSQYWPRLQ
Sequence of Hypoxia-inducible factor 1-alpha (Homo sapiens) (Q16665 whole entry, looked up, the tested form may be a part): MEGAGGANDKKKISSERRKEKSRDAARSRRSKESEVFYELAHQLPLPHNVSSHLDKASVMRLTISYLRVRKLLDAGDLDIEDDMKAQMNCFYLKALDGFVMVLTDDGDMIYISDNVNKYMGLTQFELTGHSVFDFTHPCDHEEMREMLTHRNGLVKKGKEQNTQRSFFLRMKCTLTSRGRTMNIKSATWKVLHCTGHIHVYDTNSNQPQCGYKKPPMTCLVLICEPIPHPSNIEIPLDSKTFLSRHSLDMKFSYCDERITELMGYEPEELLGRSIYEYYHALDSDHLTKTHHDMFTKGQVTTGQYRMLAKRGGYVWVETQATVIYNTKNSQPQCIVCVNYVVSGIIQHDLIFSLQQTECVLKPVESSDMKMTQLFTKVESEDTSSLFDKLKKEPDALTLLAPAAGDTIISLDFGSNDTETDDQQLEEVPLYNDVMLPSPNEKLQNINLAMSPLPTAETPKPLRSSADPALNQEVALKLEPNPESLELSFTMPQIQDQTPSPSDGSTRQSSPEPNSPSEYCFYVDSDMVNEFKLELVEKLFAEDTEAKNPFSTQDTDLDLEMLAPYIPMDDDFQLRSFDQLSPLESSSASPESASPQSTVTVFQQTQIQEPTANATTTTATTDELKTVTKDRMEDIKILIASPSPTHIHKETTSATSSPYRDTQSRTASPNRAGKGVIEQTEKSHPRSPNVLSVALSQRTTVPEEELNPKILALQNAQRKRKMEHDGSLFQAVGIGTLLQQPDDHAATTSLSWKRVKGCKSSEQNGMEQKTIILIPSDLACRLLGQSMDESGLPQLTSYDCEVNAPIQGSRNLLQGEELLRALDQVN
Sequence of Heat shock factor protein 1 (Homo sapiens) (Q00613 whole entry, looked up): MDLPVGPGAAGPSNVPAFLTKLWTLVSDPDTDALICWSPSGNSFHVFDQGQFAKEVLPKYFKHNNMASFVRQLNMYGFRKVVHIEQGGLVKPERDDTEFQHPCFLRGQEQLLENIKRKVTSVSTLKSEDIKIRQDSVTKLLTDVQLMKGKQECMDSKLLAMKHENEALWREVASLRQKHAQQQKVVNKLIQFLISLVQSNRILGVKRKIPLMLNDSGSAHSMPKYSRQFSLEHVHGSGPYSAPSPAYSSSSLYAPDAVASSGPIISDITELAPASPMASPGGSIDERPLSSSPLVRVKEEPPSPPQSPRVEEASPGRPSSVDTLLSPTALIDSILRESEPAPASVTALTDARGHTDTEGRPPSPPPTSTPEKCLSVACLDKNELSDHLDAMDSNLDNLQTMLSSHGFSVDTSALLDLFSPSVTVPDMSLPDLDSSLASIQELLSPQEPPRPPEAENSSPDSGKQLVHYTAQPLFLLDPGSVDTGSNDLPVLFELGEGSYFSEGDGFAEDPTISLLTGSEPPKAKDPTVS
Sequence of Signal transducer and activator of transcription 3 (Homo sapiens) (P40763 whole entry, looked up): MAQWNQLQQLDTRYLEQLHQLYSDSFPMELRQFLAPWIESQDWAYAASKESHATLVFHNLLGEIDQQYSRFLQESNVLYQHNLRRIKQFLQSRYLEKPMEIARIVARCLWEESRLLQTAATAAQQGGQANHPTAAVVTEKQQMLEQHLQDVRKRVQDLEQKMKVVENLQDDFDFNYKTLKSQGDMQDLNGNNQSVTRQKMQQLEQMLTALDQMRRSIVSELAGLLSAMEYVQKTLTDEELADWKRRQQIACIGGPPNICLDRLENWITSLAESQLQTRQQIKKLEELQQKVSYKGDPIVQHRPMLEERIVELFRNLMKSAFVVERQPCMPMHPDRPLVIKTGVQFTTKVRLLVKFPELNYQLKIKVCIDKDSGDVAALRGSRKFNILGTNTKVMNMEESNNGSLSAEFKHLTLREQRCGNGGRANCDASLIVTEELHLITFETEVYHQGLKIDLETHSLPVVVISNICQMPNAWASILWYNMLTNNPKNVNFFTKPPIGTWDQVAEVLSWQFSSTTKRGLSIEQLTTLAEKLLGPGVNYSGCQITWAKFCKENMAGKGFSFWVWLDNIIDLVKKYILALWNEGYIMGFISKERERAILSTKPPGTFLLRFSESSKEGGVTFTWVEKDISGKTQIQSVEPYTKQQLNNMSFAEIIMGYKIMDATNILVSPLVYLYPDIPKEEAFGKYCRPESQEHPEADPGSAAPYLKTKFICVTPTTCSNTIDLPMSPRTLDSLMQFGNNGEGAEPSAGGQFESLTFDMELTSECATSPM
Sequence of Transcription factor Sp1 (Homo sapiens) (P08047 whole entry, looked up): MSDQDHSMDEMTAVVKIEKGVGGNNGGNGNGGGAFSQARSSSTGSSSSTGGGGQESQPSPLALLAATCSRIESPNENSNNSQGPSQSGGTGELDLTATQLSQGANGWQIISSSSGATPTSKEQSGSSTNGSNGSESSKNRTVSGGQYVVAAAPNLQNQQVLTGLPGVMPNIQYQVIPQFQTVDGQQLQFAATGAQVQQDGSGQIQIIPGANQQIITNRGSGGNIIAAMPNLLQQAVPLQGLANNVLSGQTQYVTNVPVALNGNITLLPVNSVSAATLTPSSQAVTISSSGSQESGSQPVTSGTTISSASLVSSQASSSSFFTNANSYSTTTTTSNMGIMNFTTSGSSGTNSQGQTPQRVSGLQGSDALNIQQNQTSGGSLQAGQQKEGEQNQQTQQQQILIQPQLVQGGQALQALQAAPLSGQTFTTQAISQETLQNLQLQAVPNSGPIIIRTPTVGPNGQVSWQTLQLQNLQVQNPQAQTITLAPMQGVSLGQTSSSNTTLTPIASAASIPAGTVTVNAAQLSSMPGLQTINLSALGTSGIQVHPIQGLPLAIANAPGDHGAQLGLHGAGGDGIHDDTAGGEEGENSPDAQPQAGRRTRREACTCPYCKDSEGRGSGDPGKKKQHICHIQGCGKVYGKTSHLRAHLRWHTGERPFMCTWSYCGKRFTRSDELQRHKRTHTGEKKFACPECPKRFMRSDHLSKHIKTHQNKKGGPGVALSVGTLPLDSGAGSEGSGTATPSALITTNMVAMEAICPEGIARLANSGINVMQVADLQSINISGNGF
Sequence of Hepatocyte nuclear factor 6 (Homo sapiens) (Q9UBC0 whole entry, looked up): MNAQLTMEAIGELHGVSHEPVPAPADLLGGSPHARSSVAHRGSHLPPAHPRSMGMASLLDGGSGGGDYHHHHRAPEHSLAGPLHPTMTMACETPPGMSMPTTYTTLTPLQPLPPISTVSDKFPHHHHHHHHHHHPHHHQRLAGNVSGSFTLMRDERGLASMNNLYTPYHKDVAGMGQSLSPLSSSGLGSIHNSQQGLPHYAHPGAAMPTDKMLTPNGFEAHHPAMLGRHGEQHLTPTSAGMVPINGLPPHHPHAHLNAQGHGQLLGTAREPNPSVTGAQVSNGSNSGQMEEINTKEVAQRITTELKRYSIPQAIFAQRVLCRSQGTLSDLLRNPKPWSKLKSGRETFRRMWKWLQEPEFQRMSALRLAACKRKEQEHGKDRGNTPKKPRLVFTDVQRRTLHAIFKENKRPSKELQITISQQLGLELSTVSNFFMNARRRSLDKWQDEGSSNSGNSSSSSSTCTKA

As to `CCOC(=O)c1ccc(N(C)C)cc1`, the outcome in test [1], in [2], in test [3], in test [4], in test [5] and in [6] was inactive. Moreover, the molecule was classed as inactive in test [7], in [8], in test [9], in [11], in test [12] and in [13]. Besides, the outcome in [14], in [15] and in test [16] was inactive. Also, the AC50 – broadly, the concentration at which the activity in the assay is half-maximal – in test [10] is 28.1 µM (active).
Regarding `CC1(C)O[C@@H]2C[C@H]3[C@@H]4C[C@H](F)C5=CC(=O)C=C[C@]5(C)[C@@]4(F)[C@@H](O)C[C@]3(C)[C@]2(C(=O)CO)O1`, the AC50 in test [1] is 0.563 µM (active); in test [10], 6.12 µM (active). For the same molecule, the molecule was classed as inactive in test [2], in test [3], in [4], in test [5], in [6] and in test [17]. For the same molecule, the molecule was classed as inactive in test [7], in test [9], in [11], in test [18], in [13] and in test [14]. Further, the call in test [19] and in [16] was inactive.
As to `COc1ccc(NC(C)=O)cc1N`, the call in test [1], in test [2], in test [3], in test [4], in [5] and in [6] was inactive. Besides, the result in [17], in test [7], in test [9], in test [10], in test [11] and in [18] was inactive. The molecule was called inactive in test [13], in test [14], in [19], in test [15] and in test [16].
As to `Cc1ccc(C(C)c2ccc(C)c(C)c2)cc1C`, the AC50 in [1] is 24.8 µM (active); in [5], 26.1 µM (active); in test [17], 100 µM (active); in [7] it was 181 µM (active); in [10], 3.88 µM (active); in [13] it was 100 µM (active). Also, the molecule was called inactive in [2], in test [3], in test [4], in [6], in test [9] and in test [11]. In addition, the molecule was classed as inactive in [12], in test [18] and in [19].
